# Reference: PubChem BioAssay AID652162 (Broad Institute, 2013)
# “And” between values parts separate entries of the source, which are not always exact repeats. Equal values may be shown once. Out of some 350,000 compounds screened, about 840 (0.24%) were called active. What follows is part of a selection rich in actives, with near analogues and random picks from the rest. Values without a mark were called inactive. Rule as the data show it: active = inhibition above about 10%; inactive = the rest.
# Biological target: Toxin B (Clostridioides difficile) (UniProt P18177)
# Sequence (P18177 whole entry, looked up): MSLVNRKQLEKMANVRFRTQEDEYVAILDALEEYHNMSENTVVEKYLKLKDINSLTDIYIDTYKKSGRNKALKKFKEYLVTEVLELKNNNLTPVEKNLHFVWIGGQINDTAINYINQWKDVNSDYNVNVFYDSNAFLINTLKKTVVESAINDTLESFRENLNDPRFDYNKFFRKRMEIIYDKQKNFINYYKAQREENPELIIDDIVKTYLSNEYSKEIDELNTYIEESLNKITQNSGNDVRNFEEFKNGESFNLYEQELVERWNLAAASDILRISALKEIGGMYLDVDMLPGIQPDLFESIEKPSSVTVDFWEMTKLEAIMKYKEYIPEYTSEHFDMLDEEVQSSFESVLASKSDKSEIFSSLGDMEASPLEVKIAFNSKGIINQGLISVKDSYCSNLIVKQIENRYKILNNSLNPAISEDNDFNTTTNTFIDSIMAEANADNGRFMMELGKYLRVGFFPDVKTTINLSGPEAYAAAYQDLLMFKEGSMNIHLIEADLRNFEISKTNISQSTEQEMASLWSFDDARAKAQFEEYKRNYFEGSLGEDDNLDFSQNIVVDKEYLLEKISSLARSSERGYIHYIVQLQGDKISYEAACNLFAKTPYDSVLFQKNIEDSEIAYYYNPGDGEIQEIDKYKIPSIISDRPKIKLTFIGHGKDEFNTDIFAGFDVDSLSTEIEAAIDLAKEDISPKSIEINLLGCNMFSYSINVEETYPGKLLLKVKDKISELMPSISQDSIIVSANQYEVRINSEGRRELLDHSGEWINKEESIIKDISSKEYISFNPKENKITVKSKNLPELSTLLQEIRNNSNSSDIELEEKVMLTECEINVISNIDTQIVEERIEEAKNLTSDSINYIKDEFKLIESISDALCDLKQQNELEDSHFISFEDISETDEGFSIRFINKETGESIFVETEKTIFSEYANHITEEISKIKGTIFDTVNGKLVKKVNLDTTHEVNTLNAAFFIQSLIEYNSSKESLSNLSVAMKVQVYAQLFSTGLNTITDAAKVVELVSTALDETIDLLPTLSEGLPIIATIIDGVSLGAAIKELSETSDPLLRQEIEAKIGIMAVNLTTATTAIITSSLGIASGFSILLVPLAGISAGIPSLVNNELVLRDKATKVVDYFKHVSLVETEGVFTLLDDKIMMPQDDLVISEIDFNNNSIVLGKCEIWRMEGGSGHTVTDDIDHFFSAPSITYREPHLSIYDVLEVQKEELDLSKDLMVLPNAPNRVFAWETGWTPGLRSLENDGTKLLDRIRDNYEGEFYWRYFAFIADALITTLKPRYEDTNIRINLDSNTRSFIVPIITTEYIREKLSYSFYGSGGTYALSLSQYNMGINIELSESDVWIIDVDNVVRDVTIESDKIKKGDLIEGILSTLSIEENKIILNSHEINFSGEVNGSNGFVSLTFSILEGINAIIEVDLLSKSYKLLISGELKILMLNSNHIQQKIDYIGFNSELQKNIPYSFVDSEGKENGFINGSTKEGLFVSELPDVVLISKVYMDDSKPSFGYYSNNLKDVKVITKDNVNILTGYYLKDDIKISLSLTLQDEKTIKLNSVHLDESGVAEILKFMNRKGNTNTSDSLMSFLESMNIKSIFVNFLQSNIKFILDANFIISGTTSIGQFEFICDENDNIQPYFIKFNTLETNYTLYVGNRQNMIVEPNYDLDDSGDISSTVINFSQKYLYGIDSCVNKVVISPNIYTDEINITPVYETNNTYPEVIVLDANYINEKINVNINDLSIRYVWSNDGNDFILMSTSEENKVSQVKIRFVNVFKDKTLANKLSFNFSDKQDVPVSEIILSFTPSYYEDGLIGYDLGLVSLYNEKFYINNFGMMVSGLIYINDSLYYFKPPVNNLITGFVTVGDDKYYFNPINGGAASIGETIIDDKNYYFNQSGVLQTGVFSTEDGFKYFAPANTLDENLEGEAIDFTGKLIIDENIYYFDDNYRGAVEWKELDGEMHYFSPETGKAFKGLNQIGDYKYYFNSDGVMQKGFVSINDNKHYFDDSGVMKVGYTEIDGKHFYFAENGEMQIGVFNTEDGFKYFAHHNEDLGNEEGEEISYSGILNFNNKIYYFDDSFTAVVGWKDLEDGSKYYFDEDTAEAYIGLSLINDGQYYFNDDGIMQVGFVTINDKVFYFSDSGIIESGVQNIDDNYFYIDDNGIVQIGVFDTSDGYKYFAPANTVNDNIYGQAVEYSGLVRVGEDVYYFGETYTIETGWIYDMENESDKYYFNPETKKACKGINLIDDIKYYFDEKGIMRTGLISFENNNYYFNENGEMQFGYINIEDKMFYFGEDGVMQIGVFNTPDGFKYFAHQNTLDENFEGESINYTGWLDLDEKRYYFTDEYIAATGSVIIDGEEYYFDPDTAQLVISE
# Assay: TcdB glycohydrolase inhibitors, primary screen, biochemical, single point, plate reader (AID 652162)
# Settings: TcdB glycohydrolase enzymatic assay, at 9.99 µM, stronger effect = higher value
row,SMILES,inhibition
1,CN(C)c1ccc(-c2nnc(-c3cccnc3)o2)cc1,0.383%
2,COCC(=O)N1CC[C@@H]2[C@@H](CO)Nc3ccc(-c4ccc(C(=O)N(C)C)cc4)cc3[C@@H]21,-1.67%
3,CCc1ccc(N2CC(O)=C(c3nc4ccccc4c(=O)[nH]3)C2=N)cc1,2.4%
4,CN1C(=O)c2cc(NC(=O)c3cccc(F)c3)ccc2OC[C@@H]2O[C@@H](CC(=O)NCC3CCCCC3)CC[C@H]21,27.1% (active) and 19.3% (active)
5,CCNC(=O)C[C@H]1CC[C@@H]2[C@H](COC[C@H](O)CN2C(=O)Nc2c(C)noc2C)O1,-1.03%
6,O=C(NNC(=O)C1CCC1)c1ccccc1,1.5%
7,O=C(C[C@H]1CC[C@H]2[C@@H](COC[C@H](O)CN2C(=O)c2ccccc2F)O1)NCc1ccccc1,0.135%
8,C[C@H]1CN([C@@H](C)CO)C(=O)Cc2cc(NC(=O)Cn3cnnn3)ccc2O[C@H]1CN(C)CC1CC1,0.02%
9,CC(Oc1ccc(Br)cc1)C(=O)NC1CCCCCC1 (centres undefined),2.69%
10,CCOc1ccc(C(CC(=O)O)n2cnnn2)cc1OC (centres undefined),1.46%
11,O=C(Nc1ccc(F)cc1)N[C@H]1CC[C@H](CCn2cc(-c3ccc(F)cc3)nn2)O[C@@H]1CO,-2.54%
12,COc1ccc2c3c(n(C)c2c1)[C@H](CO)N(C(=O)C1CCCC1)CC31CCN(C(=O)c2ccncc2)CC1,0.361%
13,O=C(COC(=O)c1cccc(Cl)c1)Nc1ccc2[nH]c(=O)[nH]c2c1,-0.403%
14,Cc1ccc(S(=O)(=O)N(C)C[C@@H]2OCCCC[C@@H](C)Oc3ccc(NC(=O)Nc4ccc(C(F)(F)F)cc4)cc3C(=O)N([C@@H](C)CO)C[C@@H]2C)cc1,-1.2%
15,O=C(NCC[C@H]1CC[C@@H](NS(=O)(=O)c2cccc(Cl)c2)[C@@H](CO)O1)c1cnccn1,-2.69%
16,C/C=C/c1ccc2c(c1)O[C@H](CN(C)Cc1cccc(F)c1)[C@H](C)CN([C@H](C)CO)S2(=O)=O,0.906%
17,COCC(=O)Nc1ccc2c(c1)C(=O)N(C)C[C@H](OC)[C@@H](C)CN(C(=O)c1cnccn1)[C@H](C)CO2,0.644%
18,CO[C@@H]1CN(C)C(=O)c2cc(NC(C)=O)ccc2OC[C@H](C)N(Cc2ccccn2)C[C@H]1C,0.576%
19,COc1ccc(Cl)cc1-n1c(=S)sc2c(=O)n(-c3ccc(F)cc3)c(SCC(=O)O)nc21,20.5% (active)
20,N#C[C@H]1[C@@H](c2ccccc2C2=CCCCC2)[C@H](CO)N1C(=O)c1ccccn1,-7.67%
21,CCCC#Cc1ccc([C@H]2[C@@H](CO)N3C(=O)CN(C(=O)c4ccncc4)C[C@H]23)cc1,0.225%
22,C[C@H]1CN([C@@H](C)CO)S(=O)(=O)c2ccc(-c3ccccc3F)cc2O[C@H]1CN(C)C(=O)C1CC1,-0.346%
23,COc1cccc(NC(=O)N[C@@H]2C=C[C@H](CC(=O)NCc3ccccn3)O[C@H]2CO)c1,-0.684%

row,SMILES,inhibition
1,C[C@@H]1CN([C@H](C)CO)C(=O)c2cc(-c3ccc(C(=O)N(C)C)cc3)cnc2O[C@H]1CN(C)C(=O)C1CC1,1.01%
2,CCOC(=O)c1ccc(NC(=S)N2CCCC2)cc1,1.01%
3,COc1ccc2c3c([nH]c2c1)[C@@H](CO)N(C(=O)CC1CC1)CC31CCN(Cc2cccnc2)CC1,0.524%
4,C/C(=N\NC(=O)COc1c(C)cccc1C)c1cccs1,0.614%
5,C[C@@H]1CCCCO[C@@H](CN(C)C(=O)NC2CCCCC2)[C@H](C)CN([C@H](C)CO)C(=O)c2cc(NC(=O)Nc3cccc4ccccc34)ccc2O1,-0.319%
6,C[C@@H]1CN([C@H](C)CO)C(=O)c2cc(NS(=O)(=O)c3ccc(Cl)cc3)ccc2O[C@@H](C)CCCCO[C@H]1CN(C)Cc1ccccc1,-0.656%
7,CN(c1ccc(O)cc1)c1nc(-c2cccnc2)cs1,14.9% (active)
8,O=C(N[C@H]1C=C[C@@H](CC(=O)N2CCc3ccccc3C2)O[C@@H]1CO)C1CCOCC1,1.24%
9,COc1cccc2cc(C(=O)NCc3ccc(C)cc3)c(=N)oc12,0.357%
10,Cc1ccccc1-c1ccc(C2[C@@H]3CN(C(=O)C4CCCCC4)C[C@H]2N3)cc1 (some centres undefined),-3.88% and 0.934%
11,Cc1cc(C)nc(Nc2n[nH]c(-c3ccccc3N)n2)n1,-0.68%
12,CCCC#Cc1ccc([C@@H]2[C@@H](CO)N3C(=O)CN(C(=O)Nc4cccc(F)c4)C[C@H]23)cc1,0.796%
13,COc1ccccc1N1CC(O)=C(c2nc3ccccc3s2)C1=N,14.9% (active)
14,Cn1cnc(CCNC(=O)C[C@H]2CC[C@@H]3[C@H](COC[C@H](O)CN3C(=O)C3CC3)O2)c1,-0.073%
15,COCC(=O)Nc1ccc2c(c1)OC[C@H](C)N(C(=O)c1ccccc1F)C[C@H](C)[C@H](OC)CN(C)C2=O,0.041%
16,O=C(COc1ccc([N+](=O)[O-])cc1Cl)Nc1ccc2[nH]c(=O)[nH]c2c1,0.327%
17,Oc1ccc(-c2[nH]ncc2-c2nc3ccccc3s2)c(O)c1,-1.73%
18,CNC[C@H]1Oc2cc(C#CC(C)(C)O)ccc2S(=O)(=O)N([C@@H](C)CO)C[C@@H]1C,-0.494%
19,CNC(=O)C[C@H]1CC[C@H]2[C@H](COc3ccc(NC(=O)c4cccc(F)c4)cc3C(=O)N2C)O1,-0.293% and -0.193%
20,O=C(CSC1c2ccccc2-c2ccccc21)N/N=C/c1ccccc1,2.65%
21,CC(=O)N(C)C[C@@H]1Oc2cc(-c3cncnc3)ccc2S(=O)(=O)N([C@@H](C)CO)C[C@H]1C,-0.296%
22,O=C(Nc1cnccn1)c1cccnc1,1.15%
23,COC(=O)C1=C[C@@H](C(=O)OC)[C@@H]2C3=C(C(=O)[C@]2(C)NC(=O)c2ccccc2)[C@H](C)n2c(=O)n(C)c(=O)n2[C@@H]3C1,11.2% (active)

row,SMILES,inhibition
1,COc1ccccc1-c1cnc2c(c1)C(=O)N([C@H](C)CO)C[C@H](C)[C@H](CN(C)C(=O)CN(C)C)O2,0.748%
2,Cc1noc(C)c1NC(=O)N(C)C[C@@H]1OCCCC[C@H](C)Oc2ccc(NC(=O)NC3CCCCC3)cc2C(=O)N([C@H](C)CO)C[C@@H]1C,0.987%
3,C[C@H]1CN([C@@H](C)CO)C(=O)c2cc(NS(=O)(=O)c3ccc(F)cc3)ccc2O[C@H]1CN(C)CC1CC1,-1.14%
4,CCCC(=O)N1CC2(CCN(C(=O)C3CC3)CC2)c2c(n(C)c3cc(OC)ccc23)[C@H]1CO,-0.231%
5,CCC(CC)C(=O)N1CC(=O)Nc2ccc(Br)cc2C1c1ccccc1 (centres undefined),3.15%
6,CC(=O)N1CCCCN2[C@H](C1)[C@@H](c1ccc(-c3ccc(F)cc3)cc1)[C@@H]2CO,-0.351%
7,COc1cccc2cc(/C(C)=N/NC(=O)c3ccco3)oc12,14% (active)
8,C[C@@H]1CCCCO[C@@H](CN(C)C(=O)NC2CCCCC2)[C@H](C)CN([C@H](C)CO)C(=O)c2cc(NS(=O)(=O)c3ccc(Cl)cc3)ccc2O1,-0.076%
9,Cc1ccc(-c2cnc3c(c2)C(=O)N([C@H](C)CO)C[C@@H](C)[C@H](CN(C)Cc2ccccc2C(=O)O)O3)cc1,0.061%
10,CN1CCN(/N=C/c2ccc(C#N)cc2)CC1,0.047%
11,Nc1nnn(CC(=O)N/N=C/c2ccc(O)cc2)n1,13.2% (active)
12,CO[C@@H]1CC[C@H]2CCN(C)C(=O)[C@@H](C)CN(C)C(=O)c3cccc(C#N)c3OC[C@@H]1O2,0.637%
13,COCc1cn(CC[C@H]2CC[C@H](NC(=O)Nc3ccc4c(c3)OCO4)[C@@H](CO)O2)nn1,0.036%
14,CC(C)NC(=O)N1C[C@@H]2[C@H](c3ccccc31)[C@@H](CO)N2Cc1ccc(Cl)cc1,-0.718%
15,N#C[C@@H]1[C@H](c2ccccc2-c2cccc(F)c2)[C@@H](CO)N1C(=O)CN1CCOCC1,-0.655%
16,Nc1ccccc1-c1nc2ccncc2[nH]1,12.2% (active)
17,COc1ccc(C(=O)OCC(=O)Nc2ccc3[nH]c(=O)[nH]c3c2)c(OC)c1OC,11.5% (active)
18,COCC#Cc1cnc2c(c1)C(=O)N([C@@H](C)CO)C[C@@H](C)[C@@H](CN(C)S(=O)(=O)c1cccc(OC)c1)O2,0.452%
19,CNC[C@H]1Oc2ncc(-c3ccccc3C)cc2C(=O)N([C@@H](C)CO)C[C@@H]1C,0.537%
20,C[C@H]1CN([C@@H](C)CO)C(=O)c2cc(NS(=O)(=O)c3ccccc3)ccc2O[C@@H]1CN(C)C(=O)NC1CCCCC1,3.22%
21,Cc1nonc1C(=O)N/N=C/c1ccc(O)cc1,5.9%
22,COC(=O)Cc1ccc(NC(=S)NCc2ccco2)cc1,16% (active)
23,Cc1ccc(-c2ccc(C3[C@H]4CNC[C@@H]3N4S(=O)(=O)c3ccccc3C)cc2)cc1 (some centres undefined),-0.326% and -0.213%
